In PubChem BioAssay AID1159580 (chemical genetic matrix, 2015):
“And” between values parts separate entries of the source, which are not always exact repeats. Identical values can stand only once. In all, about 5,500 compounds went through this assay and about 2,000 (36%) were called active. Roughly 18% stayed inconclusive and do not appear here. Cut-off read from the data, not from the text of the source: active = normalized growth mostly below about 0.91 (no sharp cut-off); inconclusive = no clear call, values can overlap the other calls; inactive = mostly above about 0.92. Some of the results follow.

Assay: chemical genetic growth profiling, strain panel (AID 1159580);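 note: tested at 20 µM; growth read once vehicle control cultures reached saturation at 30 °C; 1 = growth at the plate median or of vehicle wells; lower values mean less growth of the strain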
Conditions: S. cerevisiae deletion strains, growth OD

Measured: normalized growth

Cc1ncc(CNC(=O)N(CCCl)N=O)c(N)n1
inactive: locus YAL013W, strain DEP1, hits give low values 1.01 and 1 | locus YAL021C, strain ccr4, hits give low values 0.948 | locus YAL026C, strain drs2, hits give low values 1.02 | locus YAL030W, strain snc1, hits give low values 1.01 | locus YAL040C, strain CLN3, hits give low values 0.981 | locus YBL061C, strain skt5, hits give low values 1.01 | locus YBR009C, strain hhf1, hits give low values 0.992 | locus YBR021W, strain FUR4, hits give low values 0.994 | locus YBR023C, strain chs3, hits give low values 1 | locus YBR171W, strain sec66, hits give low values 1.02 | locus YBR229C, strain ROT2, hits give low values 1.03 | locus YBR231C, strain swc5, hits give low values 1.03 | locus YBR279W, strain paf1, hits give low values 1 | locus YCL011C, strain gbp2, hits give low values 1 | locus YCL016C, strain dcc1, hits give low values 0.978 | locus YCL029C, strain bik1, hits give low values 0.985 | locus YCL061C, strain MRC1 (second series), hits give low values 1 | locus YCL061C, strain MRC1, hits give low values 0.999 | locus YCL069W, strain vba3, hits give low values 1.01 | locus YCR088W, strain abp1, hits give low values 1.01 | locus YDL005C, strain med2, hits give low values 1.01 | locus YDL035C, strain GPR1, hits give low values 1 | locus YDL040C, strain nat1, hits give low values 1.02 | locus YDL074C, strain BRE1, hits give low values 1.02 | locus YDL101C, strain DUN1, hits give low values 1.01 | locus YDL134C, strain PPH21, hits give low values 1.03 | locus YDL185W, strain tfp1, hits give low values 0.985 | locus YDL192W, strain arf1, hits give low values 0.997 | locus YDR001C, strain nth1, hits give low values 1.01 | locus YDR069C, strain doa4, hits give low values 1.02 | locus YDR101C, strain arx1, hits give low values 0.983 | locus YDR137W, strain rgp1, hits give low values 1.04 | locus YDR150W, strain NUM1, hits give low values 1.03 and 0.998 | locus YDR159W, strain sac3, hits give low values 1.08 | locus YDR162C, strain NBP2, hits give low values 1 | locus YDR195W, strain ref2 0.993 | locus YDR297W, strain sur2, hits give low values 1.02 | locus YDR318W, strain mcm21, hits give low values 1 | locus YDR334W, strain swr1, hits give low values 1.02 | locus YDR335W, strain msn5, hits give low values 1.01 | locus YDR363W, strain ESC2, hits give low values 1 | locus YDR388W, hits give low values 0.986 | locus YDR392W, strain spt3, hits give low values 0.917 | locus YDR502C, strain sam2, hits give low values 0.99 | locus YEL003W, strain gim4, hits give low values 1.01 | locus YEL037C, strain rad23, hits give low values 1.01 | locus YEL061C, strain CIN8 (second series), hits give low values 1.01 | locus YEL061C, strain CIN8, hits give low values 1.02 | locus YER002W, strain NOP16, hits give low values 1 | locus YER015W, strain faa2, hits give low values 0.982 | locus YER016W, strain bim1, hits give low values 1.02 | locus YER110C, hits give low values 0.979 | locus YER111C, strain swi4, hits give low values 1.01 | locus YER155C, strain BEM2 (second series), hits give low values 1.03 | locus YER155C, strain BEM2, hits give low values 1 | locus YER167W, strain BCK2, hits give low values 1.01 | locus YFR010W, strain ubp6, hits give low values 1.01 | locus YGL078C, strain dbp3, hits give low values 0.991 | locus YGL086W, strain mad1, hits give low values 1 | locus YGL167C, strain pmr1, hits give low values 1 | locus YGL173C, strain kem1, hits give low values 1.01 | locus YGL227W, strain vid30, hits give low values 1.01 | locus YGL240W, strain doc1, hits give low values 1.01 | locus YGL248W, strain PDE1, hits give low values 1.02 | locus YGL253W, strain hxk2, hits give low values 1.01 | locus YGR078C, strain PAC10, hits give low values 1.01 | locus YGR135W, strain pre9, hits give low values 1 | locus YGR229C, strain SMI1, hits give low values 0.994 | locus YGR252W, strain gcn5, hits give low values 0.976 | locus YHR013C, strain ard1, hits give low values 1 | locus YHR027C, strain rpn1, hits give low values 1.04 | locus YHR030C, strain SLT2, hits give low values 1.02 and 0.958 | locus YHR079C, strain IRE1 (second series), hits give low values 0.984 | locus YHR079C, strain IRE1, hits give low values 0.957 | locus YHR094C, strain hxt1, hits give low values 0.989 | locus YHR129C, strain ARP1, hits give low values 1.02 | locus YHR142W, strain chs7, hits give low values 1.01 | locus YHR200W, strain rpn10, hits give low values 0.988 | locus YIL066C, strain RNR3, hits give low values 1.02 | locus YIL073C, strain SPO22, hits give low values 0.994 | locus YIL125W, strain kgd1, hits give low values 0.995 | locus YIR030C, strain dcg1, hits give low values 0.987 | locus YJL092W, strain hpr5, hits give low values 0.978 | locus YJL095W, strain BCK1 (second series), hits give low values 1.03 | locus YJL095W, strain BCK1, hits give low values 0.999 and 0.951 | locus YJL115W, strain asf1, hits give low values 1.01 | locus YJL129C, strain trk1, hits give low values 1.03 | locus YJL134W, strain LCB3, hits give low values 1.02 | locus YJL154C, strain vps35, hits give low values 1.01 | locus YJL164C, strain tpk1, hits give low values 0.988 | locus YJL166W, strain qcr8, hits give low values 1.01 | locus YJL168C, strain set2, hits give low values 0.99 | locus YJL187C, strain SWE1 (second series), hits give low values 1.02 | locus YJL187C, strain SWE1, hits give low values 0.993 | locus YJR043C, strain POL32, hits give low values 0.902 | locus YJR066W, strain TOR1, hits give low values 0.901
